A selection: hits, their analogues and other compounds. The true share with any hit is near 12%.
LASV entry inh = Lassa virus entry inhibition | actives 1.2% (n = 300,000) | Lassa virus pseudotype entry inhibition, cell reporter | Potency, µM (highest dose often 37.9 µM), inactives show at the top dose activity change, negative = inhibition, hits mostly inhibitors | AID 540256; calls by dose curve; tested in HEK293 cells; also: potency is read from the fitted curve at half-maximal effect; % is scaled to controls: 0 for no effect and ±100 for the full control effect; nearly all actives have a fitted effect of over 50% in size
Shiga toxin inh = inhibitors of Shiga toxin in Vero cells | Vero cells, Shiga toxin protein synthesis inhibition reporter | inhibition, % at 38.7 µM | actives 9.2% (n = 290,000) | AID 2315; in the data active = inhibition mostly above about 28%, no sharp cut-off; inactive = mostly below about 43%; also: 0% is about no effect
Marburg entry inh = inhibitors of Marburg virus binding or cell entry. actives 1.8% (n = 300,000). Potency, µM (titrated, usually from 37.8 µM), without a hit: top-dose activity change, negative = inhibition, hits mostly inhibitors. Marburg virus pseudotyped entry inhibition, cell reporter; calls by dose curve; tested in HEK293 cells; also: potency is read from the fitted curve at half-maximal effect; % is scaled to controls: 0 for no effect and ±100 for the full control effect
Cycloheximide cs = counter-screen for Shiga toxin inhibitors: cycloheximide protein synthesis inhibition; cell reporter, cycloheximide protein synthesis inhibition counterscreen; actives 12% (n = 300,000); max response, %; AID 2314; in the data active = max response mostly above about 13%, no sharp cut-off; inactive = mostly below about 14%; also: read at 38.3 µM for the half of the compounds with a filed dose; 0% is about no effect
Starred values were filed as active, the others as inactive; u = inconclusive; x = no result given; [ ] = remark or other dose.

SMILES	LASV entry inh	Shiga toxin inh	Marburg entry inh	Cycloheximide cs
O=C(NCCc1ccccc1)Nc1cccc(Cl)c1	-12%	40	u	49*
CC(=NNc1ccc([N+](=O)[O-])cn1)c1ccccc1	2%	x	7%	x
CC(C)CCN1C(=O)c2ccc(C(=O)NCc3ccccn3)cc2C1=O	u	x	1%	x
Cc1ccccc1NC(=O)CNC(=O)c1ccc(C(F)(F)F)cc1	u	27	10%	11
CCOC(=O)c1cc(-c2ccccc2)n(CCC(=O)NCCc2ccc(C)cc2)c1C	-25%[46.1 µM]	x	x	x
O=C(Nc1cc2c(cc1C(=O)c1ccc(Br)cc1)OCCO2)c1ccc(Cl)cc1	-13%[46.1 µM]	x	x	x
CCOC(=O)c1c(NC(=O)c2nc(SCC)ncc2Cl)sc2c1CCCC2	u	x	0%[46.1 µM]	x
CCOc1ccc(/C=N/NC(=O)c2ccc(CSc3nc4ccccc4[nH]3)cc2)cc1	u	43*	u	21*
Cc1ccc(N2C(=O)CSC23C(=O)N(CC(=O)NCc2ccccc2)c2ccccc23)cc1 (stereo not drawn)	-12%[46.1 µM]	x	x	x
Cc1ccccc1N(C(=O)Cn1nnc(-c2ccc(F)cc2)n1)C(C(=O)NC(C)(C)C)c1ccncc1 (stereo not drawn)	5%	19	u	9
COc1cc(CNCCc2ccccc2)ccc1OCc1ccc(Cl)nc1	-10%	35	u	9
N#C/C(=C\c1ccc(Cl)cc1)c1nc(-c2cc3c(ccc4ccccc43)oc2=O)cs1	-20%[46.1 µM]	x	x	x
CCOc1ccc(NC(=O)N(c2ccccc2)c2ccccc2)cc1	-16%	-4	6%	-4
CCCCc1nn2c(=O)cc(COC(=O)c3ccc(NC(=O)c4cccc(OC)c4)cc3)nc2s1	5%[46.1 µM]	x	x	x
CSc1ccccc1NC(=O)Nc1cccc(Cl)c1Cl	8%	-6	u	10*
COc1ccc(OCCOC(=O)c2cccc(-n3cnnn3)c2)cc1	-1%	14	u	14*
CCOC(=O)C1CCCCN1C(=O)c1ccc2nc(Cc3ccc(OC)cc3)oc2c1 (stereo not drawn)	x	12	x	6
O=C(Cc1c[nH]c2ccccc12)NCc1ccc(Cl)cc1Cl	1%	45*	u	12
COC(=O)CCc1ccc(O)cc1	x	-5	x	-2
COc1ccccc1C(=O)NCCSCc1c(F)cccc1Cl	x	25	x	23*
CCN(CC)C(=O)CCCSc1nnc(Nc2ccccc2F)s1	-16%[46.1 µM]	85*	u	44*
CCCCNC(=O)C1=C(N)C(C(=O)Nc2ccc(C)c(S(=O)(=O)N3CCCCC3)c2)SC1=Nc1ccc(C)cc1C (stereo not drawn)	-25%	20	13µM*	9
COc1ccc(OC(=O)Nc2ccccc2)cc1	1%	98*	u	32*
O=C(N/N=C1\CC(c2ccccc2)Oc2ccccc21)c1ccc(O)cc1 (stereo not drawn)	u	118*	-1%[46.1 µM]	40*
O=C(COC(=O)C1=NN(c2ccccc2)C(=O)CC1)NCc1ccccc1Cl	1%	x	8%	x
SMILES	LASV entry inh	Shiga toxin inh	Marburg entry inh	Cycloheximide cs
NC(=NC1CCCCC1)c1ccc(Cl)cc1	-6%[46.1 µM]	-4	u	-6
CCOc1ccccc1CN(CCc1ccc2c(c1)OCO2)Cc1ccccn1	-19%	-15	-29%	-3
FC(F)(F)c1ccccc1/C=N/N1CCN(Cc2ccccc2)CC1	5%	109*	4%	36*
CCOc1ccc2nc(SCC(=O)N(C)C)[nH]c2c1	u	74*	-29%[46.1 µM]	71*
CCN1CCN(C(=O)c2ccc3c(=O)n(CCc4ccccc4)c(=O)[nH]c3c2)CC1	15%	59*	4%	20*
CCOCCn1c(COc2ccc(C)cc2)nc2ccccc21	2%	40*	-26%	37*
O=C(CS(=O)(=O)c1cn(CC(=O)N2CCCC2)c2ccccc12)Nc1ccccc1F	1%	1	1%	3
COc1ccc(N2CCN(S(=O)(=O)c3cc4c(cc3C)N(C(C)=O)CCO4)CC2)cc1	x	-3	x	-1
CCOc1ccc(-c2ccc(SCC(=O)Nc3nnc(C)s3)nn2)cc1	u	19	-17%[46.1 µM]	10
CSC(=NNC(=O)c1ccc(O)cc1)SC	30%	42*	3%	20
C/C(=N\NC(=S)NC1CCCCC1)c1ccc(Cl)c(Cl)c1	x	-2	x	-1
COc1ccccc1OCCn1c(=O)sc2ccccc21	0%	13	-17%	8
CC(C(=O)NCc1ccccc1)n1ccc2cc(S(=O)(=O)N3CCCC3)ccc21 (stereo not drawn)	-21%[46.1 µM]	x	x	x
O=C(NC(=S)Nc1ccccc1F)c1ccc(Br)o1	x	124*	x	33*
COC(=O)c1nc2ccc(N3CCOCC3)cc2c(C)c1C(=O)OC	-2%	57*	u	22
COc1ccc2nc(C)cc(C(=O)O)c2c1	-3%	-2	-14%	-1
O=C(Nc1ccc(N2CCCC2)cc1)c1ccc(Cl)cc1Cl	23%[46.1 µM]	47*	11%[46.1 µM]	47*
COc1cc(CC(=O)O)ccc1OCc1ccccc1	-14%[46.1 µM]	7	6%[46.1 µM]	2
Cc1cnc(C(=O)Nc2ccc(F)cc2)cn1	u	99*	u	53*
CCOc1ccc(OCc2ccc(C(=O)Nc3cc(OC)c(OC)c(OC)c3)o2)cc1	-26%[46.1 µM]	x	u	x
COc1ccccc1-c1nc(-c2ccc(Br)o2)no1	-24%[46.1 µM]	146*	x	97*
Cc1ccc(C(=O)N/N=C/C=C/c2ccccc2)o1	-4%[46.1 µM]	119*	23%[46.1 µM]	22
CCc1ccc(NS(=O)(=O)c2ccc3[nH]cc(C(=O)NC4CCCC4)c(=O)c3c2)cc1	8%[46.1 µM]	x	u	x
O=C(/C=C/c1ccc(F)cc1)NCCC1=CCCCC1	u	117*	u	33*
O=C(Nc1ccc(-c2cn3ccsc3n2)cc1)C1CCCC1	6%	33	u	32*
SMILES	LASV entry inh	Shiga toxin inh	Marburg entry inh	Cycloheximide cs
CCOc1ccc(NC(=O)c2ccc(CNc3c(NC4CCCCC4)c(=O)c3=O)cc2)cc1	x	-6	-1%	-5
Nc1nc(SCC(=O)Nc2ccc3c(c2)OCO3)n[nH]1	23%	-7	16%	-2
COc1ccc(N/C=C2/Sc3ccccc3NC2=O)cc1	x	88*	x	44*
C/C(=N\NC(=O)c1ccc(-c2ccccc2)cc1)c1ccco1	12%	42	-3%[46.1 µM]	16
COc1ccccc1NC(=O)c1ccc2snnc2c1	14%[46.1 µM]	42*	u	16
CC1(C)COC(c2ccccc2Cl)OC1	0%[46.1 µM]	x	u	x
COc1ccc(/C=C2\OC(=S)N(C)C2=O)cc1	3%	23	u	11*
COc1cccc(C(=O)Nc2ccc(NC(=O)C3CCCCC3C(=O)O)cc2)c1 (stereo not drawn)	-4%	21	26%	39*
COc1ccc(S(=O)(=O)N2CCCCC2)cc1NC(=O)Cn1cnc2c1c(=O)n(C)c(=O)n2C	-13%	x	20%	x
O=[N+]([O-])c1ccc(N2CCOCC2)cc1SCc1ccco1	2%	-5	u	9
CCN(CC)C(=S)SCC(=O)Nc1nc(=O)c2ccccc2s1	25%	22	12%	18*

High-throughput results from PubChem.
